The structures appear in SMILES notation. The whole screen tested about 69,000 compounds, of which about 950 (1.4%) showed an effect of 50% or more. Only a selection was taken, and strong results are over-represented in it overall.

For this test, the system named is Mycobacterium tuberculosis. Put plainly: Cornell M. t heat shock assay. Also: in the data most compounds retested in dose-response had high values. In kind it is functional, organism-based. Further details: dose or concentration left out as unconfirmed.
Consider `CC(c1cccc(-c2ncc(C#N)c(N)n2)c1)N(C)C` (centres undefined), for which the “Percent Effect” value amounted to -10.92%.
Regarding `Cc1ccc(C)c(S(=O)(=O)NCCNc2ccc(-n3cccc3)nn2)c1`, the “Percent Effect” value was 35.9%.
`COc1ccccc1CC(=O)NCc1c(C)nc2cc(=O)[nH]n2c1C`: the “Percent Effect” value was 71.9%.
For `O=C(O)C(F)(F)F.O=S(=O)(c1cccs1)N1CCCC2(COCCN(c3cccnc3)C2)C1` (centres undefined) the value was 1.74%; for `Cc1ccc(N2CC[C@H]3O[C@H](C(=O)NCc4ccco4)CC[C@H]32)nn1.O=C(O)C(F)(F)F`, -36.19%.
As to `CN(C)CCN1CCCC12CCN(C(=O)c1cccnc1)CC2.O=C(O)C(F)(F)F.O=C(O)C(F)(F)F`, the “Percent Effect” value is given as -6.366%.
Regarding `Cc1cc(C(=O)N2CCO[C@H]3[C@H](OCCN(C)C)CC[C@@H]32)c(C)[nH]1.O=C(O)C(F)(F)F`, the “Percent Effect” value is -25.69%.
As for `CCOCC(O)CN1CCN(C(=O)Cc2ccc(C)cc2)CC1` (centres undefined), the “Percent Effect” value was -41.68%.
For `COc1ccc(CNC(Cc2ccsc2)c2ccc(C)cn2)c(OC)c1` (centres undefined) the value was 104.3%.
As to `CCNC(=O)Cc1ccc(NC(=O)NC(CC)c2ccncc2)cc1` (centres undefined), the “Percent Effect” value was determined as -2.186%.
For `Oc1ccc([C@H]2Oc3cc(O)cc(O)c3C[C@@H]2O)cc1`, the “Percent Effect” value is -4.634%.
Turning to `Cc1cnn(CC(C)NCc2nc(-c3ccsc3)oc2C)c1` (centres undefined), the “Percent Effect” value came out at 59.87%.
For `Cl.NC(CC1CCCCC1)c1ccccc1` (centres undefined) the value was 1.9%.
For `CC1CCN(C(=O)[C@@H]2C[C@@H]3CCN(Cc4nccs4)C[C@H]3O2)CC1.O=C(O)C(F)(F)F`, the “Percent Effect” value was determined as 11.99%.
Take `Cc1ccc(CNC(c2ccccc2)c2nccn2C)cc1.Cl` (centres undefined): the “Percent Effect” value was determined as 106.1%.
As to `Cc1csc(C(Cc2ccsc2)NC(=O)CN(C)Cc2cccnc2)n1.Cl` (centres undefined), the “Percent Effect” value is -9.769%.
To `OCC1(CC2CCCCO2)CCN(c2cnc3ccccc3n2)CC1` (centres undefined) belongs 103.4%; to `CCc1cc(N(C)Cc2ccncn2)n2nc(C)c(C)c2n1`, 89.97%.
For `I.c1ccc(Sc2ccc3c(c2)OCO3)c(CNC2=NCCN2)c1` the value was 5.756%.
For `CC(C)Cc1nc(-c2ccnc(N3CCNCC3)n2)no1.Cl.Cl`, the “Percent Effect” value is given as -11.54%.
On to `COCCN(C/C=C/c1ccccc1)Cc1ccccn1`, for which the “Percent Effect” value is on record as 61.37%.
On to `CNC(=O)[C@H]1C[C@@H]2CN(Cc3cccc(C)c3)C[C@H]1O2.O=C(O)C(F)(F)F`, for which the “Percent Effect” value is given as 19.67%.
To `Cc1cccnc1CN1CCN(c2noc(-c3ccccc3)n2)CC1` belongs 100.3%.
To `CN(C)CCOCC1CN(Cc2ccoc2)Cc2nnn(C)c21.O=C(O)C(F)(F)F.O=C(O)C(F)(F)F` (centres undefined) belongs -17.74%; to `Cl.Cl.O=C([C@H]1CCCN1)N1CC2(CCNCC2)c2cc(Cl)ccc21`, -22.31%.
For `O=C(C1NCCc2[nH]cnc21)N1CCC2(CC1)CNc1ccccc12` (centres undefined) the value was 80.65%; for `Cc1cccc(CN2CC[C@H]3[C@H]2CCN3Cc2cnn(C)c2)n1.O=C(O)C(F)(F)F.O=C(O)C(F)(F)F.O=C(O)C(F)(F)F`, -12.06%.
With `CCCc1cncnc1N1CCC(NCc2ccc(O)cc2)CC1`, the “Percent Effect” value is on record as -4.464%.
For `CN(C)C(=O)C1(C)CN(Cc2cn(C)c3ccccc23)CCO1` (centres undefined) the value was 54.51%; for `CC(=O)N1C[C@@H]2CC[C@H](C1)N(S(=O)(=O)c1ccccc1Cl)C2`, -21.33%; for `CC(=O)N1CCCC1c1nnn2cc(NCc3cccnc3)ccc12.O=C(O)C(F)(F)F.O=C(O)C(F)(F)F` (centres undefined), 27.19%.
To `CCNC(=O)c1cn(C(C)(C)C)c2ncccc12` belongs 35.45%.
For `CC1Cc2cc(-c3cncn3CC(=O)NC(C)(C)C)ccc2N1C.Cl` (centres undefined) the value was -7.03%; for `Cc1ccc(CN2CCC3(CCN(c4cnn(C)c4)C3=O)C2)s1.O=C(O)C(F)(F)F` (centres undefined), -24.12%; for `Cc1ccc(C(=O)Nc2nc(C)no2)cc1`, 75.29%.
In the case of `Cn1ccc(CN2CCCC23CCN(Cc2nccn2C)CC3)n1.O=C(O)C(F)(F)F.O=C(O)C(F)(F)F`, the “Percent Effect” value was 9.444%.
For `CCN(CC)C(=O)c1nnsc1-c1ccc(Cl)cc1` the value was -12.37%.
With `Cc1nc(CN2CCc3nc(NC(C)C)nc(C)c3C2)cs1`, the “Percent Effect” value amounted to 99.63%.
Regarding `Fc1cccc(CN2CCC(c3noc(-c4cnccn4)n3)CC2)c1F`, the “Percent Effect” value is given as -19.36%.
For `O=C1c2cnc(N3CCCC3)nc2CN1CCc1ccc(Cl)cc1` the value was 5.842%; for `Cc1nc(N2CCOCC2)nc2c1CCN(Cc1nccn1C)CC2.O=C(O)C(F)(F)F`, -4.986%; for `COc1cccc([C@@H]2N[C@H](c3nccs3)Cc3ccsc32)c1OC`, 50.14%.
To `CCCS(=O)(=O)N1CC(=O)N(Cc2cccc(OC)c2OC)CC(O)C1` (centres undefined) belongs 3.552%.
For the molecule `O=C1N(Cc2ccc(F)cc2)CCCC12CCN(C1CCSCC1)C2` (centres undefined), the “Percent Effect” value was determined as 56.84%.
For `CNc1cc(C2CCCNC2)nc(C)n1.Cl.Cl` (centres undefined) the value was -17.65%; for `COc1ccccc1CCN(C)Cc1nc(N)nc(N(C)C)n1`, 10.83%; for `Cc1ncccc1NC(=O)[C@H]1C[C@@H]2CCN(Cc3nccs3)C[C@@H]2O1.O=C(O)C(F)(F)F.O=C(O)C(F)(F)F`, -3.608%.
Consider `NCCc1nc(N(Cc2nccs2)C2CC2)c2ccccc2n1`, for which the “Percent Effect” value is -17.4%.
To `O=C(O)C(F)(F)F.c1cncc(N2CC[C@@H]3CN(CC4CC4)C[C@@H]3C2)c1` belongs -51.37%; to `Cc1cc(N2CCN(C(=O)[C@@H]3C[C@@H]4C=C[C@H]3C4)CC2)cc(C)n1`, -20.18%.
To `COCCn1ccc2ccc(C(=O)O)cc21` belongs -0.8971%; to `Cl.Nc1ncc(-c2csc(NC(=O)C[C@H]3COCCN3)n2)cn1`, -19.35%.
For `CC(NCCn1cccn1)c1ccccc1F` (centres undefined) the value was -16.32%; for `O=C(O)C(F)(F)F.O=C(O)C(F)(F)F.c1ccc(OCC2C[C@@H]3[C@@H](C2)OCCN3Cc2ccoc2)nc1` (some centres undefined), 14.26%.
Consider `CN1CC(=O)N(c2ccsc2)CC12CCN(Cc1cnn(C)c1)C2.O=C(O)C(F)(F)F.O=C(O)C(F)(F)F` (centres undefined), for which the “Percent Effect” value is -44.55%.
For `CCc1cnc(N2CCC3(CC(=O)N(Cc4csc(C)n4)C3)C2)nc1.O=C(O)C(F)(F)F` (centres undefined), the “Percent Effect” value was determined as 1.546%.
Consider `CCn1cc2c(n1)CN(CC1CC1)CC2COCC1CC1.O=C(O)C(F)(F)F` (centres undefined), for which the “Percent Effect” value is 0.92%.
To `CC(C)N(C)Cc1cnc2n1CCN(C(=O)NC1CCCC1)C2.O=C(O)C(F)(F)F` belongs 7.687%; to `COc1ccc(C2=CNC(C(F)(F)F)=CC2N)cc1` (centres undefined), 1.706%; to `O=C(O)C(F)(F)F.O=C(c1ccc(F)cc1)N1CCC2(CCCN2CC2CC2)CC1`, -17.36%.
In the case of `O=C(O)C(F)(F)F.O=C(O)C(F)(F)F.c1cncc(-c2ncnc3c2CCN(Cc2cccs2)CC3)c1`, the “Percent Effect” value was -18.81%.
For the molecule `Cc1nnc(N2CC[C@H]3C[C@H](C(=O)N(C)C)O[C@@H]3C2)s1.O=C(O)C(F)(F)F`, the “Percent Effect” value was found to be 7.027%.
With `Cc1occc1C(=O)NCC(=O)NCCOc1cccc(Cl)c1`, the “Percent Effect” value is 34.75%.
For `Cc1noc(C)c1CN1C(=O)[C@H]2CC[C@@H]1CN(Cc1cccnc1N)C2` the value was 4.913%; for `c1sc(C2CCCC2)nc1CN1CCn2c(nnc2C2CC2)C1`, 55.31%; for `O=C(NC1CC1)[C@H]1C[C@@H]2CCN(CCc3ccccc3)C[C@H]2O1.O=C(O)C(F)(F)F`, -1.701%.
For the molecule `COc1ccnc(CN2CCCC(CCc3ccccc3)C2)c1OC` (centres undefined), the “Percent Effect” value is 22.56%.
For `CCc1cnc(CN(C)C2CCN(CC(=O)Nc3nccs3)C2)o1` (centres undefined) the value was 61.16%; for `Cc1cnc(C(=O)N2CCC3(CCN3Cc3ccc(F)cc3)C2)cn1.O=C(O)C(F)(F)F` (centres undefined), -3.427%.
As for `CC(C)N1CCOCC2(CCCN(C(=O)CCc3cccnc3)C2)C1.O=C(O)C(F)(F)F` (centres undefined), the “Percent Effect” value is given as -33.91%.
For `Cn1cc(-c2cnc(N3CCOCC3)nc2)cc1C(=O)NCCO.O=C(O)C(F)(F)F` the value was 10.75%; for `Cl.NC(=O)COc1ccc(CNCc2cc(F)ccc2F)cc1`, -36.29%.
Take `Cc1nc(C2(O)CCCNCC2)sc1CCOc1ccccc1Cl.Cl` (centres undefined): the “Percent Effect” value is listed as -14.1%.
To `COC[C@H]1CC[C@@H]2[C@@H](CCN2Cc2ccco2)O1.O=C(O)C(F)(F)F` belongs -6.92%; to `Cc1ccc(CN(CCCn2ccnc2)Cc2cnc(N(C)C)nc2)s1.O=C(O)CC(O)(CC(=O)O)C(=O)O`, -30.9%; to `COC(=O)CNC(=O)CC1COc2ccc(C(=O)N(C)C)cc2N1C` (centres undefined), 7.778%.
Turning to `COCc1cncc2c1CCN(C(=O)c1cccc(C#N)c1)C2.O=C(O)C(F)(F)F`, the “Percent Effect” value is given as 18.35%.
With `COc1ccccc1C(N)CC(C)C` (centres undefined), the “Percent Effect” value is listed as -0.8675%.
As for `N#Cc1ccc(NCCNc2ccc(C(F)(F)F)cn2)nc1`, the “Percent Effect” value stood at 51.52%.
To `CC(C)N(C)C[C@H]1C[C@@H]2CN(Cc3ccco3)C[C@@H]2O1.O=C(O)C(F)(F)F.O=C(O)C(F)(F)F` belongs -4.4%; to `O=C(CNC(=O)c1ccoc1)NCCOc1ccc2c(c1)CCC2`, 12.38%.
To `Cn1cccc1CN1CCc2c(nc(-c3ccccn3)[nH]c2=O)C1` belongs 73.71%; to `CCCc1cc(=O)[nH]c(-c2ccccc2CN(C)CCC(C)C)n1`, -7.876%.
For `CN1CCOCC12CCN(C(=O)C1CCC1)CC2.O=C(O)C(F)(F)F` the value was 6.181%.
Regarding `O=C(Nc1cccc(F)c1)C1CCCN1c1nccs1` (centres undefined), the “Percent Effect” value is recorded as 8.306%.
To `CCOC1COC2(CCN(CC3CCOCC3)CC2)C1.O=C(O)C(F)(F)F` (centres undefined) belongs -19.84%.
For `CCCC(O)CN1CCC(=O)N(CCOC)Cc2ccccc21` (centres undefined) the value was 30.93%; for `CC(C)n1c2ccccc2c2c1cc(C(=O)O)n2C(=O)N(C)C`, 64.45%.
Consider `COc1ccc(C(=O)N2Cc3cc(C)ccc3OCC2CN(C)C)cc1.Cl` (centres undefined), for which the “Percent Effect” value was -9.159%.

(Values after ChEMBL document CHEMBL3988442, “University of Dundee, Small-Polar-MMV Screening Library” (2021).)
